# Key:
# Assay in all cases: DAPPL (digital affinity profiling via proximity ligation, sequencing); 10 mM Tris-HCl pH 7.5, 50 mM NaCl, 1 mM DTT, 4% glycerol, room temperature, 30 min; GST-TFs on glutathione beads, 16-mer random dsDNA library, 0.1% formaldehyde crosslink after washing; high values mean tight binding
# FEV = target: T1, FEV (Homo sapiens, UniProt Q99581 1-238); details: protein: recombinant; tags: N-terminal GST; dsDNA, one strand shown
# T1 sequence: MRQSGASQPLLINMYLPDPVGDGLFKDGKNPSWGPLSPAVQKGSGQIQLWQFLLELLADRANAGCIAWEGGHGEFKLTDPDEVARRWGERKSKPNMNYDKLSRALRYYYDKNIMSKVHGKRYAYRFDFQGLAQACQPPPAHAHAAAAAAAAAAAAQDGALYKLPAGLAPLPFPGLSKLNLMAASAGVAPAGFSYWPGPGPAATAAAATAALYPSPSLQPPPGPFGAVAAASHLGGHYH
# Method in brief: (§1)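 Human transcription factors were made in yeast as GST fusions, captured on glutathione beads and barcoded with DNA. With a tag-only sample included, the pool was incubated with 200 nmole of a random double-stranded 16-mer DNA library in Tris/NaCl/DTT/glycerol buffer at room temperature for 30 min, then crosslinked with 0.1% formaldehyde after washing, ligated by proximity, amplified and sequenced. For binding signal, each hexamer's read frequency for a factor is divided by its frequency for the tag-only sample.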
# ETV5 = ETV5 (Homo sapiens, UniProt P41161 1-510); details: protein: recombinant; tags: N-terminal GST; dsDNA, one strand shown
# Method in brief: as §1
# HSF1 = HSF1 (Homo sapiens, UniProt Q00613 1-529); details: protein: recombinant; tags: N-terminal GST; chain copies: 3; dsDNA, one strand shown
# Method in brief: as §1
# SPIC = target: T2, SPIC (Homo sapiens, UniProt Q8N5J4 1-248); details: protein: recombinant; tags: N-terminal GST; dsDNA, one strand shown
# T2 sequence: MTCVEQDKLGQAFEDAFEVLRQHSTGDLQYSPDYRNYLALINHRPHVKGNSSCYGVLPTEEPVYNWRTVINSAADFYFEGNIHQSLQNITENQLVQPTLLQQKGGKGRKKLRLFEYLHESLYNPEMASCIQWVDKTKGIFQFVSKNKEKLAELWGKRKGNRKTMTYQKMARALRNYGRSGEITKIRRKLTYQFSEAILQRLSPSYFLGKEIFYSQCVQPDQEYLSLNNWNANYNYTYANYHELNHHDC
# Method in brief: as §1
# ELF4 = ELF4 (Homo sapiens, UniProt Q99607 1-663); details: protein: recombinant; tags: N-terminal GST; dsDNA, one strand shown
# Method in brief: as §1
# ELK4 = target: T3, ELK4 (Homo sapiens, UniProt P28324-2 1-405); details: protein: recombinant; tags: N-terminal GST; dsDNA, one strand shown
# T3 sequence: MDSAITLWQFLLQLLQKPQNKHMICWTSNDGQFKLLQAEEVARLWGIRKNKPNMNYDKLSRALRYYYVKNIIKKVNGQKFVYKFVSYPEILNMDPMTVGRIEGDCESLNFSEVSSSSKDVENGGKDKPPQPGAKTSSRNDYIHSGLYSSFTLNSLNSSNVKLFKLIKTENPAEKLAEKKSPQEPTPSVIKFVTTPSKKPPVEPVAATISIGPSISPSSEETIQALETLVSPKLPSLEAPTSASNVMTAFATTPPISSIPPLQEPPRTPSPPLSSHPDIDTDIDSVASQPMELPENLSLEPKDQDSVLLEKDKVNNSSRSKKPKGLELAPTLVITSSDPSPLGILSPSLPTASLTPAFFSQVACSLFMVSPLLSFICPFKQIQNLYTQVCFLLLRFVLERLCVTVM
# Method in brief: as §1
# ETV2 = target: T4, ETV2 (Homo sapiens, UniProt O00321 1-342); details: protein: recombinant; tags: N-terminal GST; dsDNA, one strand shown
# T4 sequence: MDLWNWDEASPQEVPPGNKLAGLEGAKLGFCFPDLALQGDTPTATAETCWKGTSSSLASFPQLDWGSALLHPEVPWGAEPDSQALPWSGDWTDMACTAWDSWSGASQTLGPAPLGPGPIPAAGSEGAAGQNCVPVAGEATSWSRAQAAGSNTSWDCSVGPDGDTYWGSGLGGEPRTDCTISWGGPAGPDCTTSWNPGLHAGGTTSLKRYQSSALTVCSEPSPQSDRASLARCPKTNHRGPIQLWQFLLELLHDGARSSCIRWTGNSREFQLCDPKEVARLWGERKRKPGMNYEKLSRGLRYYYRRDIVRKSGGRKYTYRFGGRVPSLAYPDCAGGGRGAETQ
# Method in brief: as §1
# ELF3 = target: T5, ELF3 (Homo sapiens, UniProt P78545 1-371); details: protein: recombinant; tags: N-terminal GST; dsDNA, one strand shown
# T5 sequence: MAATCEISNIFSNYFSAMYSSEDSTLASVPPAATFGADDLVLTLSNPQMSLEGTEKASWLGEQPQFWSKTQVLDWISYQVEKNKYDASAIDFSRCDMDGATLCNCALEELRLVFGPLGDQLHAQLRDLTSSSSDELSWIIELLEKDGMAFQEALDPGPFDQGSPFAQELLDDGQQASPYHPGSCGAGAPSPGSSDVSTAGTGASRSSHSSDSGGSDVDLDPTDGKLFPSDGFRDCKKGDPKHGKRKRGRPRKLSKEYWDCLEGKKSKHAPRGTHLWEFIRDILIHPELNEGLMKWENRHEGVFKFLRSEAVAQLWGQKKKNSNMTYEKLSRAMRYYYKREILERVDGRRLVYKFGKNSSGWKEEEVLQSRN
# Method in brief: as §1
# CRX = CRX (Homo sapiens, UniProt O43186 1-299); details: protein: recombinant; tags: N-terminal GST; dsDNA, one strand shown
# Method in brief: as §1
# ETV1 = ETV1 (Homo sapiens, UniProt P50549 1-477); details: protein: recombinant; tags: N-terminal GST; dsDNA, one strand shown
# Method in brief: as §1
# ERF = target: T6, ERF (Homo sapiens, UniProt P50548 1-548); details: protein: recombinant; tags: N-terminal GST; dsDNA, one strand shown
# T6 sequence: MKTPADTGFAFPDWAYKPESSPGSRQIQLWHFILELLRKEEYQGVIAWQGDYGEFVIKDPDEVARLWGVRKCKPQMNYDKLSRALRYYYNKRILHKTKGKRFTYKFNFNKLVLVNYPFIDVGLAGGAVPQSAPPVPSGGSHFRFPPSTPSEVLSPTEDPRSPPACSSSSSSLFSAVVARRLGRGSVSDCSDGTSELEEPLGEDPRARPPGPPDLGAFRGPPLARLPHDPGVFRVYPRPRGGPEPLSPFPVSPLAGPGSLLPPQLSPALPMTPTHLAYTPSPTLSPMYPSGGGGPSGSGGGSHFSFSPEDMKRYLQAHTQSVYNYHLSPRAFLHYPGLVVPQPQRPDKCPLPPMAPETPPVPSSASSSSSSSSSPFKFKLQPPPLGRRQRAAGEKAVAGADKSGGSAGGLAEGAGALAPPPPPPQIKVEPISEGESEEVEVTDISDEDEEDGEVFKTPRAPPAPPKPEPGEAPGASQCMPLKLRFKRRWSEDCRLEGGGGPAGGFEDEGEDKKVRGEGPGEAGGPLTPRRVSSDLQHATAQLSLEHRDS
# Method in brief: as §1
# ETV3L = target: T7, ETV3L (Homo sapiens, UniProt Q6ZN32 1-361); details: protein: recombinant; tags: N-terminal GST; dsDNA, one strand shown
# T7 sequence: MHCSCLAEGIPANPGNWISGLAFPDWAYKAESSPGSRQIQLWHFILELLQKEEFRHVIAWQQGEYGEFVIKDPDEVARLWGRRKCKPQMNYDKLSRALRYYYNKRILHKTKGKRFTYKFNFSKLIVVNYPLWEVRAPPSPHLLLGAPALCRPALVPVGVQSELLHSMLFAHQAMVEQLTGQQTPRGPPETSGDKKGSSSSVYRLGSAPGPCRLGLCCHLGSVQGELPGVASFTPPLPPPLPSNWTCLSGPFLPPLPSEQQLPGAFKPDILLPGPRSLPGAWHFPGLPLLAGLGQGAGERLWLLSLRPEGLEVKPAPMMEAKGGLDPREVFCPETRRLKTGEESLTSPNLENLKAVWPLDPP
# Method in brief: as §1
# ETS2 = target: T8, ETS2 (Homo sapiens, UniProt P15036 1-469); details: protein: recombinant; tags: N-terminal GST; dsDNA, one strand shown
# T8 sequence: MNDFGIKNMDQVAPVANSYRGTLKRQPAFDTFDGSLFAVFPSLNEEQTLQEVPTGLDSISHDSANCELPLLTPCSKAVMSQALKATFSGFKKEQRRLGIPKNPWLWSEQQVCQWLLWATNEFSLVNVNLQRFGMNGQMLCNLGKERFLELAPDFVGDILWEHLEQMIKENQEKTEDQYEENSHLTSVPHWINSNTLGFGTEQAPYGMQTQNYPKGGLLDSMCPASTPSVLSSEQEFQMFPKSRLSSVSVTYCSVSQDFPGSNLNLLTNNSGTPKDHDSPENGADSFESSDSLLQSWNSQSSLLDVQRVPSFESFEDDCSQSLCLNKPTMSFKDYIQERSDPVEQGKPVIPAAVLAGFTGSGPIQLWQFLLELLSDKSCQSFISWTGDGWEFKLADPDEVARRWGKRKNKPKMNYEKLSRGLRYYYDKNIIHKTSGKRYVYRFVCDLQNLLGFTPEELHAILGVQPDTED
# Method in brief: as §1
# SPDEF = target: T9, SPDEF (Homo sapiens, UniProt O95238 1-335); details: protein: recombinant; tags: N-terminal GST; dsDNA, one strand shown
# T9 sequence: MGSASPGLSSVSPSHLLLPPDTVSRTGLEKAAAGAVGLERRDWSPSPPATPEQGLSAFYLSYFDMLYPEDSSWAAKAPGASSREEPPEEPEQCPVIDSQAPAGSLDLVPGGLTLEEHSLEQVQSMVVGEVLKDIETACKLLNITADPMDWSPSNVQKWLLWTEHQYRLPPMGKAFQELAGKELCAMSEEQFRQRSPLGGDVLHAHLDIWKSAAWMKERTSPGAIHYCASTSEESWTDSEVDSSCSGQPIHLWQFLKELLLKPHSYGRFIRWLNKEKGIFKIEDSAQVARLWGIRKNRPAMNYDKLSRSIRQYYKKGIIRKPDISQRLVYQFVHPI
# Method in brief: as §1
# ETV7 = target: T10, ETV7 (Homo sapiens, UniProt Q9Y603 1-341); details: protein: recombinant; tags: N-terminal GST; dsDNA, one strand shown
# T10 sequence: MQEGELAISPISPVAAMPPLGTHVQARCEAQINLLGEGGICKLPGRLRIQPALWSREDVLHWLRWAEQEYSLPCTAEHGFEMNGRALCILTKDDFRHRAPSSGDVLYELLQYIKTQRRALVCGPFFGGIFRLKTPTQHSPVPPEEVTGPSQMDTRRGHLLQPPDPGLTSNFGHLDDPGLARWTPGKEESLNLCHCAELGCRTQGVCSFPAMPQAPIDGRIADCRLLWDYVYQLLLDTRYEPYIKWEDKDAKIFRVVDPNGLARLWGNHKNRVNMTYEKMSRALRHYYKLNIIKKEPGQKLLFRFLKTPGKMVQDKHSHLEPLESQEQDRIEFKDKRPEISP
# Method in brief: as §1
# ELF5 = target: T11, ELF5 (Homo sapiens, UniProt Q9UKW6-2 1-255); details: protein: recombinant; tags: N-terminal GST; dsDNA, one strand shown
# T11 sequence: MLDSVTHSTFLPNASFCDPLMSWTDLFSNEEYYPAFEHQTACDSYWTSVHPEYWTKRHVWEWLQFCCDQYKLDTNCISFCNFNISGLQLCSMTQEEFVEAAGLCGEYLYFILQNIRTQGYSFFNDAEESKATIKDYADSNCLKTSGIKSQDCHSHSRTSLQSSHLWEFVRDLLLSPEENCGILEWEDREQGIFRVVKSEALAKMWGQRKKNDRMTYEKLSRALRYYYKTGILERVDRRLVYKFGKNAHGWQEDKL
# Method in brief: as §1
# ETV3 = target: T12, ETV3 (Homo sapiens, UniProt P41162-2 1-143); details: protein: recombinant; tags: N-terminal GST; dsDNA, one strand shown
# T12 sequence: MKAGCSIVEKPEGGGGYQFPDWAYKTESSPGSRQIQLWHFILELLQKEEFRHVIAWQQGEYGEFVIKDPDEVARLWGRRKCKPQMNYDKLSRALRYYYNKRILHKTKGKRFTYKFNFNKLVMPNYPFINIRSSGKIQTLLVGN
# Method in brief: as §1
# ETV6 = ETV6 (Homo sapiens, UniProt P41212 1-452); details: protein: recombinant; tags: N-terminal GST; dsDNA, one strand shown
# Method in brief: as §1
# ETV6, sequence (P41212 whole entry): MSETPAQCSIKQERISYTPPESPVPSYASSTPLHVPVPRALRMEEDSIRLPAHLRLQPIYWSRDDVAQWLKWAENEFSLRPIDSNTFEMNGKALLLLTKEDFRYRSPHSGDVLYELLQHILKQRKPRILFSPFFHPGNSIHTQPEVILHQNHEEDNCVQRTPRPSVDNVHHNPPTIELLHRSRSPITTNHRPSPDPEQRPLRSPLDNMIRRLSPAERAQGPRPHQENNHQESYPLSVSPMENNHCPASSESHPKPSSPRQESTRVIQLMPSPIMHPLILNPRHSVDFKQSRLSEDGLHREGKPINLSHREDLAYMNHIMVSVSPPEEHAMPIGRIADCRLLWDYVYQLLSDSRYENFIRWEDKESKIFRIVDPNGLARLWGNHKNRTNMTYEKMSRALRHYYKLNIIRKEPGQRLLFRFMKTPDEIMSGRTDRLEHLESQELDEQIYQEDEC
# ELF4, sequence (Q99607 whole entry): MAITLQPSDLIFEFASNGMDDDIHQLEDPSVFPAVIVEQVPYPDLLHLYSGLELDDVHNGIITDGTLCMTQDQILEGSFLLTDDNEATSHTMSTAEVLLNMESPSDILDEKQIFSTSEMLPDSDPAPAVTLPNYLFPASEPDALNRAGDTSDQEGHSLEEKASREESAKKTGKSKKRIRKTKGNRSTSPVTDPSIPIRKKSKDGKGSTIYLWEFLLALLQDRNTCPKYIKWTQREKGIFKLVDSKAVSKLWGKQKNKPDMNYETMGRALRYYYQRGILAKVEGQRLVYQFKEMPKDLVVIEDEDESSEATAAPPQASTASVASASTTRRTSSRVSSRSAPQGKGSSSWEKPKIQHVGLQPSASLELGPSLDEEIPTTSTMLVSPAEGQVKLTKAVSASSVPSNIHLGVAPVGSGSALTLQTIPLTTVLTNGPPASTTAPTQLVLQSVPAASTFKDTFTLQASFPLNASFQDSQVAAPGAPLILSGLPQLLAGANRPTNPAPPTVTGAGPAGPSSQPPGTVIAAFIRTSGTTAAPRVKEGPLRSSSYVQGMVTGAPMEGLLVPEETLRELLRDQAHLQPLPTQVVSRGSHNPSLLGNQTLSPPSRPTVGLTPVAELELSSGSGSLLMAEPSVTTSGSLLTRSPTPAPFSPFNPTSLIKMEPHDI
# ETV5, sequence (P41161 whole entry): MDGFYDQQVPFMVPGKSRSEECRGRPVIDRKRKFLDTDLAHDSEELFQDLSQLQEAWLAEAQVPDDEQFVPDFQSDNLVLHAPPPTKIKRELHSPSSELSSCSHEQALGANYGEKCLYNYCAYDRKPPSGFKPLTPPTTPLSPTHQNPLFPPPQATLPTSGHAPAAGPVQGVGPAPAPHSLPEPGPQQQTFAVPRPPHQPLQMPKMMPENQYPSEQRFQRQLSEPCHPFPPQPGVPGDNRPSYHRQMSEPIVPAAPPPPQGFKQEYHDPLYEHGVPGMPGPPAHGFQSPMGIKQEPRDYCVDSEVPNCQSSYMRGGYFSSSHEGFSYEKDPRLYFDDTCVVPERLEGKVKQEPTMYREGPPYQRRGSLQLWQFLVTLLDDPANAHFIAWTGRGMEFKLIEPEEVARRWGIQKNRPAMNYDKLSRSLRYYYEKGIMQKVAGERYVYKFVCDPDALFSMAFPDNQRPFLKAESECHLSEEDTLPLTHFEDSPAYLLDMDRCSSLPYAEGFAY
# ETV1, sequence (P50549 whole entry): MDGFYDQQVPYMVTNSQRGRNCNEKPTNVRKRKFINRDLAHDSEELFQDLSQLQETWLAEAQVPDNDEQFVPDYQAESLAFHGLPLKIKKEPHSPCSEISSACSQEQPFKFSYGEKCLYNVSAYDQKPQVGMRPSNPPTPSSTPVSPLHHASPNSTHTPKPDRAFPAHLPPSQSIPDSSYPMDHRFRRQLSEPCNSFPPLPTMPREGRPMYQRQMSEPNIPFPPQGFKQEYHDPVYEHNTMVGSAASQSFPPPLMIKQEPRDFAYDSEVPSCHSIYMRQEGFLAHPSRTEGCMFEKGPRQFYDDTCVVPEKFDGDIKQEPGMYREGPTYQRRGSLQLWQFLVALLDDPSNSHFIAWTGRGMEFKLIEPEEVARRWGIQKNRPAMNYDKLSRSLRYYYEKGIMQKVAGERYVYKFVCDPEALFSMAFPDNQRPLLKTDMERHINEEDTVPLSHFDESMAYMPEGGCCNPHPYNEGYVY
# HSF1, sequence (Q00613 whole entry): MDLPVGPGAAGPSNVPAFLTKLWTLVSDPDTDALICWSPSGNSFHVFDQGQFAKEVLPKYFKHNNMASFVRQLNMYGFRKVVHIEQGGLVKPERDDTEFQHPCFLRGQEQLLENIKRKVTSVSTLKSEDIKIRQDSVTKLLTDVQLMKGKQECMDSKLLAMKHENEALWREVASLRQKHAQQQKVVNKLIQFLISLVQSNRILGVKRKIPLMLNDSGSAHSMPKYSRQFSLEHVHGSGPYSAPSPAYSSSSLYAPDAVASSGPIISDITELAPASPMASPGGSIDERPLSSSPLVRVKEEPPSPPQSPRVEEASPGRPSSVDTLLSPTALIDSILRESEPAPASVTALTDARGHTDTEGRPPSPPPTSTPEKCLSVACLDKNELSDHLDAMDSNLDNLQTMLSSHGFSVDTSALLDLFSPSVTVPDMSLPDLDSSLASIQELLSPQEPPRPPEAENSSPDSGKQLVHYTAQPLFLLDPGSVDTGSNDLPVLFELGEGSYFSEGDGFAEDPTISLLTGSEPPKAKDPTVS
# CRX, sequence (O43186 whole entry): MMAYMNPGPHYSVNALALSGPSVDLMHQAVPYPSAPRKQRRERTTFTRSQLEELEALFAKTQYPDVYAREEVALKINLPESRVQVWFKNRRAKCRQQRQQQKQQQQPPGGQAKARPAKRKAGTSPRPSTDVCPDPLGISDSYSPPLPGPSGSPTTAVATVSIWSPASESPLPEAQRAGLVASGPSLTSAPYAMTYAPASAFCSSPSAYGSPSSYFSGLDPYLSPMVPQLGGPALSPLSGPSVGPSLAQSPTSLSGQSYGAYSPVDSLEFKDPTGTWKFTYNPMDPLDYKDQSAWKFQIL
sequence,measurement,setting,value
CCCTAT,binding signal,FEV,"1.39 fold enrichment (6-mer frequency, TF over GST control)"
same,binding signal,ETV5,"1.29 fold enrichment (6-mer frequency, TF over GST control)"
same,binding signal,HSF1,"1.13 fold enrichment (6-mer frequency, TF over GST control)"
same,binding signal,SPIC,"1.2 fold enrichment (6-mer frequency, TF over GST control)"
same,binding signal,ELF4,"1.37 fold enrichment (6-mer frequency, TF over GST control)"
same,binding signal,ELK4,"1.29 fold enrichment (6-mer frequency, TF over GST control)"
same,binding signal,ETV2,"1.33 fold enrichment (6-mer frequency, TF over GST control)"
same,binding signal,ELF3,"1.29 fold enrichment (6-mer frequency, TF over GST control)"
same,binding signal,CRX,"1.17 fold enrichment (6-mer frequency, TF over GST control)"
same,binding signal,ETV1,"1.37 fold enrichment (6-mer frequency, TF over GST control)"
same,binding signal,ERF,"1.22 fold enrichment (6-mer frequency, TF over GST control)"
same,binding signal,ETV3L,"1.44 fold enrichment (6-mer frequency, TF over GST control)"
same,binding signal,ETS2,"1.34 fold enrichment (6-mer frequency, TF over GST control)"
same,binding signal,SPDEF,"1.31 fold enrichment (6-mer frequency, TF over GST control)"
same,binding signal,ETV7,"1.3 fold enrichment (6-mer frequency, TF over GST control)"
same,binding signal,ELF5,"1.43 fold enrichment (6-mer frequency, TF over GST control)"
same,binding signal,ETV3,"1.34 fold enrichment (6-mer frequency, TF over GST control)"
same,binding signal,ETV6,"1.28 fold enrichment (6-mer frequency, TF over GST control)"

# Reference: publication PMC7862700, “An all-to-all approach to the identification of sequence-specific readers for epigenetic DNA modifications on cytosine”
